Reference: PubChem BioAssay (NCATS)
Results filed as inconclusive are left out. The source made the active and inactive calls. Unless noted, calls follow the shape of the dose curve; as a rule, active = well fitted curve in the direction sought with a large enough effect; inconclusive = small, poorly fitted or top-dose-only effect, or another doubt; inactive = no such curve, though single readings can be large; an effect the other way counts as inactive or inconclusive.

Key:
[1] = target: Luciferin 4-monooxygenase (Photinus pyralis) (UniProt P08659); test: Biochemical firefly luciferase enzyme assay for NPC (AID 624030);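 also: purified P. pyralis luciferase at 10 nM with luciferin and ATP substrate; 0% = DMSO and -100% = full luciferase inhibition by PTC124 control; nearly all actives have a fitted effect of over 70% in size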
Chain of Luciferin 4-monooxygenase (Photinus pyralis) (P08659 whole entry, looked up): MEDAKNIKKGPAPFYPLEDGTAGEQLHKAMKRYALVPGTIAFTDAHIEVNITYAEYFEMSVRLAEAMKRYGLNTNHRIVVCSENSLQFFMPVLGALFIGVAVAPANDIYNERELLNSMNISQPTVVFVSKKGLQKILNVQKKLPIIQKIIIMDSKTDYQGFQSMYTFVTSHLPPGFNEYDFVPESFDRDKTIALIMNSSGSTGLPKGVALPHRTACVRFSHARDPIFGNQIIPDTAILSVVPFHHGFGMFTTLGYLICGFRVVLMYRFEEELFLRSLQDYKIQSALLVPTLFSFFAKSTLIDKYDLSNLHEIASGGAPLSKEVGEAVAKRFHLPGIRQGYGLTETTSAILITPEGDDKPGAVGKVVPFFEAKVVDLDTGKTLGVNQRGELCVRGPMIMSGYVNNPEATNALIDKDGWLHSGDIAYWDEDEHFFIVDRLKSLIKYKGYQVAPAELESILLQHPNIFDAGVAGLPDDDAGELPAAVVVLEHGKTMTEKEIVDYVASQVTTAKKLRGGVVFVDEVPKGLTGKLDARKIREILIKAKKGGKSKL
Outline: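 Purified P. pyralis luciferase at 10 nM in 50 mM Tris Acetate (final), luminescence read within 5 minutes of enzyme addition to compounds. Activity normalised to PTC124 versus DMSO; concentration-response curves classed by r2, magnitude and activity.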

[2] = S16 Schwann cell viability assay (CellTiter-Glo assay) (AID 624031);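 also: cellular ATP luminescence as a viability measure; plate controls were DMSO-treated cells for no effect and cell-free wells for full effect; nearly all actives have a fitted effect of over 70% in size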
Outline: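 This viability control uses native rat S16 Schwann cells grown in DMEM plus 10% FBS. After a 24 h compound treatment at 37 °C, CellTiter-Glo luminescence reports ATP content, scaled against DMSO-treated and cell-free wells.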

[3] = S16 Schwann cell PMP22 intronic element firefly luciferase assay (AID 624032);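 also: plate controls were DMSO for no effect and PTC124 positive control mean for full effect; nearly all actives have a fitted effect of over 30% in size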
Outline: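 Rat S16 Schwann cells stably carrying firefly luciferase driven by a PMP22 intronic element, in 10% FBS, treated 24 h at 37 C. ONE-Glo luminescence normalized to PTC124 control and DMSO (0%); curves classed by r2, magnitude and activity.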

[4] = S16 Schwann cell PMP22 intronic element beta-lactamase assay (AID 624044; calls by dose curve;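 also: 0% = DMSO and -100% = potassium clavulanate positive control; nearly all actives have a fitted effect of over 15% in size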); details: S16 rat Schwann cells, PMP22 element beta-lactamase FRET, 24 h; ratio activity, negative = inhibition: at 38.3 µM (top of the series) unless noted
Outline: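 Beta-lactamase reporter under a PMP22 intronic regulatory element in stable S16 rat Schwann cells; 24 h compound exposure. 460 nm blue signal normalized between DMSO (0%) and potassium clavulanate, with 535 nm FRET tracking viability; curves classed by r2 and response.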

[5] = qHTS assay for small molecule agonists of the antioxidant response element (ARE) signaling pathway (AID 651741; active = well fitted activation curve with a large enough effect in the signal ratio; the % refers to the signal ratio; also: % of control where 0% means no effect)
Outline: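 Stably integrated ARE-beta-lactamase reporter HepG2 cells; 16 h compound incubation, 37 C; LiveBLAzer FRET substrate 2 h at room temperature; fluorescence intensity.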

[6] = qHTS assay for small molecule activators of the nuclear factor-kappa B (NF-kB) signaling pathway (AID 651749; active = well fitted activation curve with a large enough effect in the signal ratio; the % refers to the signal ratio; also: % of control where 0% means no effect); details: NF-kB-bla ME-180 cells, beta-lactamase FRET ratio, 16 h; active compounds read high
Outline: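 In this qHTS format, compounds acting as activators increase NF-kB-driven beta-lactamase in ME-180 cells, measured as disrupted FRET after 16 hr exposure at 37C and 5% CO2.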

[7] = qHTS assay for environmental chemicals that activate the Aryl hydrocarbon Receptor (AhR) signaling pathway (AID 651777); details: 1A2-DRE human hepatoma cells, luciferase, 24 h; activation: active compounds read high; also: % of control where 0% means no effect; nearly all actives have a fitted effect of over 15% in size
Outline: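 Following a 24 hr incubation with test chemicals at 37 C and 5% CO2, 1A2-DRE human hepatoma cells received One-Glo reagent; after 30 min at room temperature, luciferase output reflected CYP1A2 induction via AhR.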

[8] = target: Peroxisome proliferator-activated receptor alpha (Homo sapiens) (UniProt Q07869); test: qHTS assay for small molecule agonists of the peroxisome proliferator-activated receptor alpha (PPARalpha) signaling pathway (AID 651778); details: PathHunter PPARalpha complementation, chemiluminescence, 6 h; active compounds read high; also: % of control where 0% means no effect
Chain of Peroxisome proliferator-activated receptor alpha (Homo sapiens) (Q07869 whole entry, looked up, the tested form may be a part): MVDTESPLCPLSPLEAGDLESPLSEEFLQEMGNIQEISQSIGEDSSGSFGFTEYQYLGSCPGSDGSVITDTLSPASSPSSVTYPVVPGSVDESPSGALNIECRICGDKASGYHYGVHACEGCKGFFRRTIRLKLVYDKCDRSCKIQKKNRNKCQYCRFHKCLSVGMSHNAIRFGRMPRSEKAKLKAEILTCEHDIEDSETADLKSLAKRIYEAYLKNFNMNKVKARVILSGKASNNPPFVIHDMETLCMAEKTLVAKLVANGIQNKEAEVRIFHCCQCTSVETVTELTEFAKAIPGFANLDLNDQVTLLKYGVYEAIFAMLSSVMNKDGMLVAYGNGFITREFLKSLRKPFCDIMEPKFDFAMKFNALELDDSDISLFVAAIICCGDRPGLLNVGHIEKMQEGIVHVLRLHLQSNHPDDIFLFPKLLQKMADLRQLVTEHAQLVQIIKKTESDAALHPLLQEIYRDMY
Outline: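 Enzyme-fragment complementation assay in which ligand-bound PPARalpha translocates and forms an active enzyme that generates chemiluminescence. Cells were plated overnight, exposed to compound for 6 hr at 37 C, and then given detection reagent for 60 min at room temperature.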

[9] = qHTS assay for small molecule disruptors of the mitochondrial membrane potential - 1 hr assay (AID 651754; calls by dose curve; also: % is scaled to controls: 0 for no effect and ±100 for the full control effect; nearly all actives have a fitted effect of over 35% in size)
Outline: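 Loss of mitochondrial potential shifts the cationic dye from red mitochondrial aggregates to green cytoplasmic monomers. Cells (HepG2) are treated with compound for 1 hr before a 30 min dye incubation at 37C.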

[10] = qHTS assay for small molecule disruptors of the mitochondrial membrane potential - 5 hr assay (AID 651755; calls by dose curve; also: % is scaled to controls: 0 for no effect and ±100 for the full control effect; nearly all actives have a fitted effect of over 40% in size)
Outline: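 Read-out: ratiometric Mito-MPS fluorescence, green monomer (ex 490/em 535) vs red mitochondrial aggregate (ex 540/em 590). HepG2 cells treated 5 hr at 37C before 30 min dye loading.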

CC(=O)[O][Al][O]C(C)=O
inactive: Potency [1] | Potency [2] | Potency [3] | ratio activity, negative = inhibition [4] 0.413%

CC[C@H]1OC(=O)[C@H](C)[C@@H](O[C@H]2C[C@@](C)(OC)[C@@H](O)[C@H](C)O2)C(C)[C@@H](O[C@@H]2O[C@H](C)C[C@H](N(C)C)[C@@H]2O)[C@](C)(OC)C[C@@H](C)C(=O)[C@H](C)[C@@H](O)[C@]1(C)O (stereo partly specified)
inactive: Potency [1] | Potency [2] | Potency [3] | ratio activity, negative = inhibition [4] 4.6%

CC(C)NCC(O)COc1ccccc1-n1cccc1 (stereo unspecified)
inactive: Potency [1] | Potency [2] | Potency [3] | ratio activity, negative = inhibition [4] -5.07%

C[Si](C)(C)O[Si](C)(C)C
inactive: Potency [1] | Potency [2] | Potency [3] | ratio activity, negative = inhibition [4] -0.118% | Potency [5] | activation [6] -1.12% | activation [7] 1.01% | max response [8] -0.124%

CCN(CC)CCOc1ccc2nc(N(C)C)sc2c1
inactive: Potency [1] | Potency [2] | Potency [3] | ratio activity, negative = inhibition [4] 0.178%

O.O.O.O.O.O.O.O=S(=O)([O-])[O-].[Co+2]
inactive: Potency [1] | Potency [2] | Potency [3] | Potency [9] | Potency [10] | activation [7] -0.475% | max response [8] -1.84%
